Records with an inconclusive call do not appear. The source holds several records for some structures; these can differ, active in one and inactive in another. Calls of active or inactive are those of the source. The call rests on the fitted dose curve.
What was measured:
[1] = molecular target: Acetylcholinesterase (Homo sapiens) (UniProt P22303); assay: Acetylcholinesterase (AChE) small molecule antagonists: colormetric cell-based qHTS assay (AID 1347395); further: nearly all actives have a fitted effect of over 30% in size; further: potency means the concentration at half of the fitted maximal effect
How it was run: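 Cells (SH-SY5Y, 2,000 per well) are seeded and left overnight at 37 C. Compound is added for 30 min, then DTNB and acetylthiocholine for a further 90 min at 37 C before absorbance-based thiocholine detection.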

[2] = molecular target: Acetylcholinesterase (Homo sapiens) (UniProt P22303); assay: Acetylcholinesterase (AChE) small molecule antagonists: enzyme-based qHTS assay (AID 1347397); conditions: Potency: AChE enzyme activity inhibition; outcome: AChE enzyme activity inhibition; further: nearly all actives have a fitted effect of over 55% in size; further: potency means the concentration at half of the fitted maximal effect
How it was run: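 Recombinant human AChE (50 mU/mL) preincubated with compound 30 min at room temperature; acetylthiocholine plus DTNB then added, and thiocholine formation read colorimetrically after 10 min at room temperature. DMSO served as vehicle control.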

[3] = molecular target: Acetylcholinesterase (Homo sapiens) (UniProt P22303); assay: Acetylcholinesterase (AChE) small molecule antagonists: fluorescence cell-based qHTS assay (AID 1347398); conditions: Potency: AChE activity; outcome: AChE activity; further: nearly all actives have a fitted effect of over 50% in size; further: potency means the concentration at half of the fitted maximal effect
How it was run: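 SH-SY5Y cells (2000/well), attached overnight, incubated with compound 30 min at 37 C. Acetylthiocholine plus Thiolite Green then added for 40 min at room temperature. Thiocholine fluorescence (Ex/Em 490/520 nm) reports cellular AChE activity.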

[4] = molecular target: Acetylcholinesterase (Homo sapiens) (UniProt P22303); assay: Acetylcholinesterase (AChE) small molecule antagonists: enzyme-based qHTS assay with human liver microsomes (AID 1347399); conditions: Potency: qHTS inhibition; outcome: qHTS inhibition; further: nearly all actives have a fitted effect of over 60% in size
How it was run: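 Recombinant human AChE (50 mU/mL in the enzyme mix) and human liver microsomes (0.25 mg/mL final) were preincubated with compound and NADPH (0.25 mg/mL final) for 30 min at 37 C. Acetylthiocholine/DTNB was then added; thiocholine was read colorimetrically after 10 min at room temperature.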
On the % scale 0 is the no-effect control and ±100 the full control effect.

Acetylcholinesterase (Homo sapiens), sequence (P22303 whole entry, looked up): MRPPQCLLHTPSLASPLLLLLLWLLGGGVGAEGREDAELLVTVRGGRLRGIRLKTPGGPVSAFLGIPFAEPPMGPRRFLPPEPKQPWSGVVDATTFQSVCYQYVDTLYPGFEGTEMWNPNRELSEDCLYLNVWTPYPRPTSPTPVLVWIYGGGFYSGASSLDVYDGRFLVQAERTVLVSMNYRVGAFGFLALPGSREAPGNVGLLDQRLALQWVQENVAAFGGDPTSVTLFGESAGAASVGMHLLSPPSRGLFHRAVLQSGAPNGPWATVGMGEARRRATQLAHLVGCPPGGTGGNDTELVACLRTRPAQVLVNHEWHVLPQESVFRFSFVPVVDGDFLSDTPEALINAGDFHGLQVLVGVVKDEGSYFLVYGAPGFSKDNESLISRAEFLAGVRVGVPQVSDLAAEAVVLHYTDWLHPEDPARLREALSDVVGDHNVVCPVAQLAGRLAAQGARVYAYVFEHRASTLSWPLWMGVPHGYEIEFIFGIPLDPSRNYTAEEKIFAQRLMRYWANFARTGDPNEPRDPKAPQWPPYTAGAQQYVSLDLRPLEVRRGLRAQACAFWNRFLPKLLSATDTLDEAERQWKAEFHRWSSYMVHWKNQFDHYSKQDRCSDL

CC(C)CCO
inactive: Potency [1] | Potency [2] | Potency [3] | Potency [4]

CNC(=O)c1cc(Oc2ccc(NC(=O)Nc3ccc(Cl)c(C(F)(F)F)c3)cc2)ccn1
inactive: Potency [1] | Potency [2] | Potency [3] | Potency [4]

C[C@]12CCC(=O)C=C1CC[C@@H]1[C@@H]2[C@@H](O)C[C@@]2(C)[C@H]1CC[C@]2(O)C(=O)COC(=O)CCC(=O)O
inactive: Potency [1] | Potency [2] | Potency [3] | Potency [4]

CN(C)/N=N/c1nc[nH]c1C(N)=O
inactive: Potency [1] | Potency [2] | Potency [3] | Potency [4]

C=C(C#N)C(=O)OCC
inactive: Potency [1] | Potency [2] | Potency [3] | Potency [4]

COc1cc(C(=O)NCCCCCC(=O)O)cc(OC)c1OC
inactive: Potency [1] | Potency [2] | Potency [3] | Potency [4]

C=CCOC(=O)c1ccc(C(=O)OCC=C)c(C(=O)OCC=C)c1
inactive: Potency [1] | Potency [2] | Potency [3] | Potency [4]

C=CCCCCCCCCOC(C)=O
inactive: Potency [1] | Potency [2] | Potency [3] | Potency [4]

Cn1cccc1
inactive: Potency [1] | Potency [2] | Potency [3] | Potency [4]

C=C[C@@]1(C)CC(=O)[C@]2(O)[C@@]3(C)[C@@H](O)CCC(C)(C)[C@@H]3[C@H](O)[C@H](OC(C)=O)[C@@]2(C)O1
inactive: Potency [1] | Potency [2] | Potency [3] | Potency [4]

CC(C)=CCC1C(=O)N(c2ccccc2)N(c2ccccc2)C1=O
inactive: Potency [1] | Potency [2] | Potency [3] | Potency [4]

Cc1ccccc1C(=O)Nc1ccc(C(=O)N2CCCC(N(C)C)c3ccccc32)cc1 (stereo not given)
inactive: Potency [1] | Potency [2] | Potency [3] | Potency [4]

Nc1ccccc1S(=O)(=O)O
inactive: Potency [1] | Potency [2] | Potency [3] | Potency [4]

CCCC(O)C(O)CO (stereo not given)
inactive: Potency [1] | Potency [2] | Potency [3] | Potency [4]

N[C@H]1C(O)O[C@H](CO)[C@H](O)[C@@H]1O (stereo not given in full)
inactive: Potency [1] | Potency [2] | Potency [3] | Potency [4]

CC(=O)OCC(COC(C)=O)OC(C)=O
inactive: Potency [1] | Potency [2] | Potency [4]
31.3 µM (active) and inactive: Potency [3]

CC(C)(C)CC(C)(C)c1ccccc1O
inactive: Potency [1] | Potency [2] | Potency [3] | Potency [4]

COCC(=O)O
inactive: Potency [1] | Potency [2] | Potency [3] | Potency [4]

Cc1ccccc1CCO
inactive: Potency [1] | Potency [2] | Potency [3] | Potency [4]

C=CC(=O)OCCOCCOCC
inactive: Potency [1] | Potency [2] | Potency [3] | Potency [4]

C#CC(C)(CC)OC(=O)c1ccccc1C(=O)O (stereo not given)
inactive: Potency [1] | Potency [2] | Potency [3] | Potency [4]

C(=C(c1ccccc1)c1ccccc1)c1ccccc1
inactive: Potency [1] | Potency [2] | Potency [3] | Potency [4]

C[C@]12CC[C@@H]3c4ccc(O)cc4CC[C@H]3[C@@H]1CC[C@H]2O
inactive: Potency [1] | Potency [2] | Potency [3] | Potency [4]

CC(C)C[C@H](NC(=O)[C@H](Cc1ccccc1)NC(=O)c1cnccn1)B(O)O
inactive: Potency [1] | Potency [2] | Potency [3] | Potency [4]

O=C(NCc1ncc(C(F)(F)F)cc1Cl)c1c(Cl)cccc1Cl
inactive: Potency [1] | Potency [2] | Potency [3] | Potency [4]

Nc1ccc([N+](=O)[O-])c(N)c1
inactive: Potency [1] | Potency [2] | Potency [3] | Potency [4]

CCCCC(CC)COC(=O)/C=C\C(=O)OCC(CC)CCCC (stereo not given)
inactive: Potency [1] | Potency [2] | Potency [3] | Potency [4]

O=C(Nc1ccccc1)c1cc([N+](=O)[O-])ccc1Cl
inactive: Potency [1] | Potency [2] | Potency [3] | Potency [4]

CCCN(C1CCN(C(=O)C2CCNCC2)CC1)[C@@H]1CCc2ccc(OC)cc2C1
inactive: Potency [1] | Potency [2] | Potency [3] | Potency [4]

CO/N=C(/C(=O)N[C@@H]1C(=O)N2C(C(=O)O)=C(Cn3nnc(C)n3)CS[C@H]12)c1csc(N)n1
inactive: Potency [1] | Potency [2] | Potency [3] | Potency [4]

CC(=O)Nc1ccn(C2COC(COC(=O)c3ccccc3)O2)c(=O)n1 (stereo not given)
inactive: Potency [1] | Potency [2] | Potency [3] | Potency [4]

CCCOC(C)=O
inactive: Potency [1] | Potency [2] | Potency [3] | Potency [4]

COc1cccc2c1C(=O)c1c(O)c3c(c(O)c1C2=O)C[C@@](O)(C(=O)CO)C[C@@H]3O[C@H]1C[C@H](N)[C@H](O)[C@H](C)O1
inactive: Potency [2] | Potency [3] | Potency [4]
active: Potency [1] 8.71 µM

N[C@@H](CSSC[C@H](N)C(=O)O)C(=O)O
inactive: activity, negative = inhibition [1] 3.18% [at 0.435 µM] | activity change, negative = inhibition [2] 0.405% [at 0.435 µM] | activity change, negative = inhibition [3] 2.04% [at 0.439 µM] | activity change, negative = inhibition [4] -2.13% [at 0.435 µM]

CCCCc1ccc(Cl)cc1
inactive: Potency [1] | Potency [2] | Potency [3] | Potency [4]

CCCCN(CCCC)CCC(O)c1cc2c(Cl)cc(Cl)cc2c2cc(C(F)(F)F)ccc12 (stereo not given)
inactive: Potency [1] | Potency [2] | Potency [3] | Potency [4]

CC(C)(C)C1=CC(=O)C=C(C(C)(C)C)C1=O
inactive: Potency [1] | Potency [2] | Potency [3] | Potency [4]

CC1=CC(=O)CC(C)(C)C1(O)/C=C/C(C)=C\C(=O)O (stereo not given)
inactive: Potency [1] | Potency [2] | Potency [3] | Potency [4]

O=C1CC(c2ccc(Cl)cc2)CC(=O)N1
inactive: Potency [1] | Potency [2] | Potency [3] | Potency [4]

Oc1ccc2cc(SSc3ccc4cc(O)ccc4c3)ccc2c1
inactive: Potency [1] | Potency [2] | Potency [3] | Potency [4]

Cc1ccccc1OCC(O)CO (stereo not given)
inactive: Potency [1] | Potency [2] | Potency [3] | Potency [4]

CCCCN(CCCC)c1ccc(C(=O)c2ccccc2C(=O)O)c(O)c1
inactive: Potency [1] | Potency [2] | Potency [3] | Potency [4]

CCCCC(CC)COC(C)=O (stereo not given)
inactive: Potency [1] | Potency [2] | Potency [3] | Potency [4]

C[N+](C)(C)CC(O)CCl (stereo not given)
inactive: Potency [1] | Potency [2] | Potency [3] | Potency [4]

CCCCC[C@H](O)/C=C/[C@H]1[C@H](O)CC(=O)[C@@H]1C/C=C\CCCC(=O)O
inactive: Potency [1] | Potency [2] | Potency [3] | Potency [4]

CCCCCCCC(=O)Oc1c(Br)cc(C#N)cc1Br
inactive: Potency [1] | Potency [2] | Potency [3] | Potency [4]

Cc1cccc(C)c1OCC(C)N (stereo not given)
inactive: outcome [1] | outcome [2] | outcome [3] | outcome [4]

O=C(Nc1cccc(C2=NCCN2)c1)Nc1cccc(C2=NCCN2)c1
active: Potency [1] 3.79 µM | Potency [2] 10.7 µM | Potency [3] 2.13 µM
inactive: activity change, negative = inhibition [4] -3.93% [at 23.6 µM]

O=CC1CC=CCC1 (stereo not given)
inactive: Potency [1] | Potency [2] | Potency [3] | Potency [4]

C/C=C/c1ccc(OC)cc1
inactive: Potency [1] | Potency [2] | Potency [3] | Potency [4]

CC/C=C\CCCCCO
inactive: Potency [1] | Potency [2] | Potency [3] | Potency [4]

O=C1CCC(C2CCCCC2)CC1
inactive: Potency [1] | Potency [2] | Potency [3] | Potency [4]

CCCCSCCCC
inactive: Potency [1] | Potency [2] | Potency [3] | Potency [4]

CCCCC/C=C\C/C=C\CCCCCCCC(=O)O
inactive: Potency [1] | Potency [2] | Potency [3] | Potency [4]

CCOc1ccc2nc(S(N)(=O)=O)sc2c1
inactive: Potency [1] | Potency [2] | Potency [3] | Potency [4]

CCCOCCC
inactive: Potency [1] | Potency [2] | Potency [3] | Potency [4]

Nc1cccc(N)n1
inactive: Potency [1] | Potency [2] | Potency [3] | Potency [4]

CC(O)CN(CCN(CC(C)O)CC(C)O)CC(C)O (stereo not given)
inactive: Potency [1] | Potency [2] | Potency [3] | Potency [4]

C=CCCC(=O)/C=C/C1C(C)=CCCC1(C)C (stereo not given)
inactive: Potency [1] | Potency [2] | Potency [3] | Potency [4]

CCCCNC(=S)NCCCC
inactive: Potency [1] | Potency [2] | Potency [3] | Potency [4]

— PubChem BioAssay (Tox21)
